# This is a sample that favours compounds with a hit; in the whole collection about 4.6% have one here.
# TRHR ag – activates the human TRH receptor | hit rate 0.18% among 360,000 | TRHR cells, calcium flux fluo-8, FDSS agonist mode | activation, % at 2 µM; note: 0% is about no effect
#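 Agonist-mode FDSS calcium read (Ex 480/Em 530, 1 s cycles) in 1536-well TRHR cells with fluo-8 dye, after 10-cycle baseline and 23 nL compound addition; TRH at EC20 (10 nM final) added afterwards for the enhancer phase.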
# D1 antagonist – antagonists of human D1 dopamine receptor | P21728 | HEK293 TREx D1 cells, calcium flux, dopamine EC80; hits give low values | activity change, negative = inhibition, % at 10 µM | hit rate 3.2% among 360,000 | AID 504652; in the data active = activity change below about -30%; note: % is set by controls: 0 for no effect and ±100 for the full control effect
# Target sequence (P21728 whole entry, looked up): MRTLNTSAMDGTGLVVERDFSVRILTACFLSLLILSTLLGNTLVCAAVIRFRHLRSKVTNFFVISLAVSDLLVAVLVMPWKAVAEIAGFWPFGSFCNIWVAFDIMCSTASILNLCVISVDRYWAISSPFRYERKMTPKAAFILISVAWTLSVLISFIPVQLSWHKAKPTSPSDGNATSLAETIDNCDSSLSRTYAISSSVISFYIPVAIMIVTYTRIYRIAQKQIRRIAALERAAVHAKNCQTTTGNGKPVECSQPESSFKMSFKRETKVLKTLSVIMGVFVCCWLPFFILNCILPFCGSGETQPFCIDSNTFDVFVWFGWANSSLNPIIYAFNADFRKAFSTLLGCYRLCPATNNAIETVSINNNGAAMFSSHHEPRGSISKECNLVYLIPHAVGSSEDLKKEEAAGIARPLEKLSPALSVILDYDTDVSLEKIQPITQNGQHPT
#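 Allosteric or orthosteric antagonism assessed as attenuation of the calcium response to EC80 dopamine, added 180 s after compound, in induced HEK293 Trex D1 cells loaded with no-wash calcium dye.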
# D1 agonist – human D1 receptor agonism; hit rate 1% among 360,000; P21728; activation, % at 2 µM; AID 504660; HEK293 T-REx D1 cells, calcium flux, agonist mode; note: 0% is about no effect
#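 Tetracycline-induced HEK293 TREx D1 cells, force-coupled to calcium signalling, were dye-loaded with a no-wash calcium kit. Compound was pin-added after a 10 s baseline. Fluorescence was read kinetically at 1 cycle/s for 180 s, with calcium rises flagged as agonism.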
# D1 potentiator – human D1 dopamine receptor positive modulation; potentiation, % at 10 µM; hit rate 0.036% among 360,000; HEK293 TREx D1 cells, calcium flux, dopamine EC20 potentiation; in the data active = potentiation above about 30%; note: 0% is about no effect
# TRHR enhancer – allosterically enhances the human TRH receptor; P34981; TRHR cells, fluo-8 calcium fluorescence, EC20 TRH enhancement; enhancement, % at 2 µM; hit rate 0.66% among 360,000; AID 493056; in the data active = enhancement above about 30%; note: 0% is about no effect
#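 TRHR-expressing cells loaded with fluo-8 calcium dye were read kinetically (ex 480/em 530) during compound addition, then stimulated with an EC20 of TRH (10 nM final). Enhancement of the Gq-mediated intracellular calcium response was scored.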
# Numbers without * were called inactive; x = no result shown; ! = not confirmed by another sample. Cut-off read from the data, not from the text of the source, unless noted: active = activation above about 30%; inactive = the rest.
SMILES,TRHR ag,D1 antagonist,D1 agonist,D1 potentiator,TRHR enhancer
Cc1cc(C)cc(NC(=O)Cc2noc3ccccc23)c1,1,-63*,-1,-2,-3
COc1ccc(C(=O)N/N=C/c2sc3ccccc3c2O)cc1,7,3,23,-2,-3
CCSc1nc2ccccc2c(OCc2cc(C(=O)OC)ccc2OC)c1C(=O)OC,5,-62*,40*,1,7
Cc1ccc(SCC(=O)OCC(=O)NCc2cccs2)cc1,0,-2,0,-2,-1
Cc1ccc2c(c1)c1c3n2CCN(C(=O)CCl)C3CCC1 (stereo not given),0,-45*,4,-5,1
CN(Cc1ccccc1)C(=O)CSc1nnc(-c2cccc(Cl)c2)o1,-1,-54*,56*,4,0
Cc1ccc(CNC(=O)c2cn(C)c3ccc(S(=O)(=O)N(C)C4CCCCC4)cc3c2=O)cc1,0,-3,-2,2,0
CC(=O)c1cccc(NS(=O)(=O)c2c(C)noc2C)c1,0,-29,3,-2,-5
CCCC(=O)Nc1ccc2c(c1)Cc1ccccc1-2,0,-38*,3,-1,3
O=C(CCCCn1c(=O)c2ccccc2n(CC(=O)NC2CCCC2)c1=O)NC1CCCC1,1,-39*,0,-1,-1
CC(=O)Nc1ccc(C(=O)OCC(=O)c2ccc(S(=O)(=O)N3CCCCC3)cc2)cc1,0,1,5,1,1
Cc1ccccc1NC(=O)Cn1c(SCC(=O)Nc2ccc(F)cc2)nc2ccccc21,0,-80*,1,0,-2
O=C(COC(=O)Cc1ccc(S(=O)(=O)N2CCOCC2)s1)NCc1ccccc1,0,-48*,4,-4,6
O=C(Nc1ccc(Br)cc1F)c1cc(S(=O)(=O)NC2CCCC2)ccc1F,-1,-3,0,-2,1
Cc1ccccc1N1CCN(C(=O)CN2C(=O)c3ccccc3C2=O)CC1,0,-20,5,-7,0
O=C(Nc1ncc(Cc2ccc(SC(F)F)cc2)s1)c1ccc(OC(F)F)cc1,3,-16,35*,-7,-4
COc1ccc2c(c1)CC(NC(=O)Nc1cc(Cl)ccc1OC)CO2 (stereo not given),-1,-12,2,-4,-5
COc1ccc(-c2cc(C(=O)O)c3c(C)nn(-c4ccccn4)c3n2)cc1,-1,-40*,4,-5,-1
CCC(NC(=O)c1cc(COc2ccc(OC)cc2Cl)on1)c1ccncc1 (stereo not given),1,-26,25,-2,4
Clc1ccc(OCCCCN2CCCCC2)cc1,0,-39*,26,-5,-2
O=C(O)c1cccnc1SCc1cccc(Cl)c1,0,-40*!,1,-13,-27
Cc1ccc2nc(-c3ccc(N4C(=O)CC(N5CCN(CCO)CC5)C4=O)cc3)sc2c1 (stereo not given),1,-36*,5,-4,-4
CN1C(=S)N(c2cccnc2)C(=O)/C1=C\c1ccc(N(C)C)cc1,29,-13,91*,-3,-3
S=c1[nH]ncn1/N=C/c1ccc(Br)cc1,-1,12,0,3,-7
Cc1cccc(C(=O)NC(=S)NNC(=O)COc2c(C)cccc2C)c1,8,-25,137*,-4,8
SMILES,TRHR ag,D1 antagonist,D1 agonist,D1 potentiator,TRHR enhancer
CCOC(=O)N1CCN(CC(=O)Nc2sc(CC)cc2C(=O)c2ccc(OC)cc2)CC1,2,-31*,8,2,0
CCN(c1ncnc2c1cnn2-c1cc(Cl)ccc1C)C1CCCCC1,0,1,-1,1,-9
CC(C)n1cc(CN2CCCC(CNS(=O)(=O)c3cccc4cccnc34)C2)cn1 (stereo not given),1,-49*,1,-10,4
COc1cc(-c2nc(Cn3nnc(C(=O)Nc4ccc(C)cc4C)c3C)c(C)o2)cc(OC)c1OC,-1,-10,-3,1,17
CSC1=NC(C)(C)CC2(C)Nc3ccccc3N12 (stereo not given),0,-32*,0,1,0
CC(=O)OCc1c(C(F)(F)F)nn(C)c1Oc1ccccc1,1,-14,-1,-2,6
Cc1ccc2oc(-c3ccc(Cl)c(NC(=O)c4ccc(OC(C)C)cc4)c3)nc2c1,0,3,1,-1,-3
Cc1nn(-c2ccccc2)c2sc(C(=O)N3CCc4ccccc4C3)cc12,0,5,12,6,32*
CC1(c2ccc([N+](=O)[O-])cc2)Nc2ccccc2S1 (stereo not given),0,1,0,3,31*
Cc1noc(C)c1CSCC(=O)N(C)CC(=O)Nc1ccccc1Br,0,-47*,4,-3,-5
O=C(NCc1ccc(F)cc1)C1CCCN(S(=O)(=O)c2ccc(Br)s2)C1 (stereo not given),-1,-3,-1,2,-3
COc1cccc(OCc2cc(C(=O)N(Cc3ccccc3)CC3CC3)no2)c1,3,0,48*,-6,-3
O=C(CSc1ccccc1C(=O)N1CCN(c2ccccc2)CC1)N1CCCC1,0,-44*,0,-10,3
CC(C)Oc1ccc(CNC(=O)c2ccc(NC(=O)N3CCSc4ncccc43)cc2)cc1,-1,0,1,-1,5
N#Cc1ccc(C(=O)Nc2ccccc2-c2nc3ccccc3s2)c(F)c1,2,-15,1,-1,6
COc1ccc(Cn2c(=O)c3c(nc(NCCO)n3C)n(C)c2=O)cc1,0,-33*,0,-5,-1
Cc1oc(-c2ccccc2F)nc1CS(=O)(=O)CC(=O)NCCCN1CCN(C)CC1,0,15,3,-9,-7
CCN(c1ccccc1)S(=O)(=O)c1cccc(C(=O)NCc2ccncc2)c1,0,7,5,-10,31*
CC(C)(C)NC(=O)C(c1c[nH]c2ccccc12)N(C(=O)Cn1nnc(-c2ccc(Cl)cc2)n1)c1ccccc1F (stereo not given),0,-7,5,50*,-3
Clc1ccc(Cn2nnc(-c3ccc(CN4CCOCC4)cc3)n2)cc1,-1,4,9,-4,-5
CN(Cc1ccccc1)S(=O)(=O)c1cc(Br)cc2c1N(C(=O)C1CC1)CC2,0,-6,4,-1,-4
CCOC(=O)c1ccc(NC(=S)N(CCCN2CCCC2)Cc2ccco2)cc1,0,-14,9,-7,3
COc1cc(C2CC(=O)Nc3c2c(=O)[nH]c2ncnn32)ccc1O (stereo not given),0,2,-1,-1,-1
Cc1nnc2c3ccccc3nc(Nc3ccc(F)cc3Cl)n12,1,-1,2,2,5
CCOc1cc(N2CCOCC2)c(OCC)cc1NC(=O)CCC1CCCC1,0,-31*,2,-6,-3
CCOc1ccc(-n2c(=O)c3c(C)c(C)sc3n(Cc3c(F)cccc3Cl)c2=O)cc1,1,7,1,2,5

# Screening data as filed in PubChem BioAssay.
